Results with a measured potency or affinity are listed apart. Unmarked numbers belong to inactive results. The rule behind the calls is not given here.
System: not listed separately
Test: A549 cell cytotoxicity, dose response, cytotoxicity control, plate reader, cherry-pick, antagonist series (AID 743412);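 note: 0% = neutral control wells and -100% = positive control wells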
Conditions: series mostly up to 26 µM; activity change, negative = cytotoxicity: at the top concentration

Row | Compound | activity change, negative = cytotoxicity [%]
1 | O=C(Cc1ccccc1Cl)Nc1cccnc1 | 4.42
2 | C=CCn1c(SCC(=O)Nc2ncc(Cc3ccc(C)c(Cl)c3)s2)nnc1-c1ccncc1 | -1.67
3 | c1nc(CCO[C@H]2CCCCO2)cc2cc3c(cc12)OCO3 | 20.5
4 | C[C@@H]1CN([C@@H](C)CO)C(=O)c2cccc(NC(=O)Nc3ccc(C(F)(F)F)cc3)c2O[C@H]1CN(C)C(=O)Nc1cccc2ccccc12 | -3.89
5 | CCN(C(=O)COC(=O)C12CC3CC(CC(O)(C3)C1)C2)c1c(N)n(Cc2ccccc2)c(=O)[nH]c1=O | -5.26
6 | COc1ccc(-c2cc(C)nc3c(-c4ccccc4)cnn23)cc1 | 9.24
7 | CC(C)c1ccc(NC(=O)N2CCN(S(=O)(=O)c3ccccc3)CC2)cc1 | -2.31

System: not listed separately
Test: HepG2 cell cytotoxicity, dose response, cytotoxicity control, plate reader, cherry-pick, antagonist series (AID 743416);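 note: 0% = neutral control wells and -100% = positive control wells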
Conditions: series mostly up to 26 µM; activity change, negative = cytotoxicity: at the top concentration

Row | Compound | activity change, negative = cytotoxicity
8 | CC(C)(C)NC(=O)c1cccc(NC(=O)c2ccc3c(c2)C(=O)N(C(C)(C)C)C3=O)c1 | 5.49%
9 | Cc1noc(C)c1S(=O)(=O)Nc1cccc2c1O[C@H](CN(C)C(=O)Nc1ccc(F)cc1)[C@H](C)CN([C@H](C)CO)C2=O | -2.53%
10 | COc1ccc2c3c([nH]c2c1)[C@H](CO)N(C(C)=O)CC31CCN(C(=O)CN2CCOCC2)CC1 | 8.14%
11 | O=C(CC1CS(=O)(=O)CC1CC(=O)Nc1ccc2c(c1)OCCO2)Nc1ccc2c(c1)OCCO2 (stereo unspecified) | 7.87%
12 | C[C@H](CO)N1C[C@H](C)[C@H](CN(C)C(=O)Nc2ccc(F)cc2)OCCCC[C@H](C)Oc2ccc(NC(=O)NC3CCCCC3)cc2C1=O | -9.47%
13 | CCc1nnc(NC(=O)CSc2nnc3ncccn23)s1 | 0.634%
14 | O=C(Nc1cccnc1)c1cc(-c2ccc3c(c2)OCO3)on1 | -8.83%
15 | Cc1ccc(-c2nc(-c3ccncc3)no2)c(Cl)c1 | 59.3%
16 | CSc1nc2ccc(NC(=O)c3ccccn3)cc2s1 | -9.16%
17 | COCCn1c(C)cc(C(=O)CSc2nnnn2C2CCCC2)c1C | -5.42%
18 | C=CCNc1nc(-c2cc3ccccc3o2)cs1 | -8.3%
19 | CCn1c(C)cc(C(=O)CN2C(=O)c3ccccc3S2(=O)=O)c1C | 10.8%
20 | CCOC(=O)C1=CCN(S(=O)(=O)c2ccccc2C)C1c1cccc(C)c1 (stereo unspecified) | 2.31%
21 | Cc1ccccc1S(=O)(=O)N1[C@H](C#N)[C@H](c2ccc(C#CC3CCCCC3)cc2)[C@H]1CO | 9.29%
22 | COc1ccc(S(=O)(=O)N2CCN(C(=O)c3ccc(C)o3)CC2)cc1 | 6.04%
23 | Clc1ccc(OCc2nc(-c3ccccn3)no2)c(Br)c1 | -2.27%
24 | O=S1(=O)CCOC[C@H](CC2CCCCC2)N1Cc1ccccc1F | 0.922%
25 | C[C@H](CO)N1C[C@H](C)[C@@H](CN(C)S(=O)(=O)c2cccs2)Oc2c(cccc2N(C)C)C1=O | 26%
26 | Cc1ccc(-c2nc(-c3ccccn3)no2)cc1[N+](=O)[O-] | -5.97%
27 | CC(C)NC(=O)Nc1ccc2c(c1)C(=O)N([C@H](C)CO)C[C@@H](C)[C@H](CN(C)S(C)(=O)=O)OCCCC[C@H](C)O2 | 15.3%

Row | Compound | activity change, negative = cytotoxicity
28 | CC(=O)c1ccc(S(=O)(=O)N2CCC(NC(=O)Nc3cccc(F)c3)CC2)cc1 | -2.03%
29 | CO[C@@H]1CN(C)C(=O)c2ccc(NC(=O)C3CC3)cc2OC[C@@H](C)NC[C@@H]1C | -21.5%
30 | O=C(NCCOc1ccccc1)[C@@H]1CCCN1C(=O)c1cccs1 | -0.822%
31 | COc1ccc(-c2nc(N)n(C(=O)c3cccs3)n2)cc1 | -0.118%
32 | COc1ccccc1C=NNC(=O)c1ccncc1 | -2.38%
33 | C[C@H](CO)N1C[C@H](C)[C@H](CN(C)Cc2ccccc2)Oc2c(NS(=O)(=O)c3cn(C)cn3)cccc2C1=O | -8.79%
34 | CCc1nnc2cccc(Cl)n12 | 55.8%
35 | Cc1ccc(C(=O)Nc2ccc3c(c2)OCCO3)c(Cl)c1 | -5.88%
36 | Cc1ccc2nc(-c3ccc(NC(=O)c4cccnc4)cc3)oc2c1 | 7.76%
37 | O=C(Nc1nc2c(s1)CCCC2)C1COc2ccccc2O1 (stereo unspecified) | 3.2%
38 | C[C@@H]1CN([C@H](C)CO)C(=O)c2cc(C#CCN(C)C)cnc2O[C@@H]1CN(C)C(=O)CN1CCOCC1 | 9.11%
39 | Cc1ccc(NC(=O)c2ncn(CC(=O)NCc3ccc4[nH]ccc4c3)n2)cc1C | -1%
40 | O=C(Cc1ccccc1Cl)Nc1cccnc1 | 4.92%
41 | C=CCn1c(SCC(=O)Nc2ncc(Cc3ccc(C)c(Cl)c3)s2)nnc1-c1ccncc1 | -3.01%
42 | c1nc(CCO[C@H]2CCCCO2)cc2cc3c(cc12)OCO3 | -4.92%
43 | C[C@@H]1CN([C@@H](C)CO)C(=O)c2cccc(NC(=O)Nc3ccc(C(F)(F)F)cc3)c2O[C@H]1CN(C)C(=O)Nc1cccc2ccccc12 | -10.3% [at 12 µM]
44 | CCN(C(=O)COC(=O)C12CC3CC(CC(O)(C3)C1)C2)c1c(N)n(Cc2ccccc2)c(=O)[nH]c1=O | 9.07%
45 | COc1ccc(-c2cc(C)nc3c(-c4ccccc4)cnn23)cc1 | 6.39%
46 | CC(C)c1ccc(NC(=O)N2CCN(S(=O)(=O)c3ccccc3)CC2)cc1 | -18.9%

Target: Melanocortin receptor 4 (Homo sapiens) (UniProt P32245)
Test: MC4R antagonists, dose response, counter-screen for LGR2 antagonist project, cell-based, plate reader, cherry pick (AID 743444)
Conditions: MC4R-expressing cells, antagonist mode; series mostly up to 35 µM; activity change, negative = inhibition: at the top concentration

Row | Compound | activity change, negative = inhibition [%]
47 | CC(C)(C)NC(=O)c1cccc(NC(=O)c2ccc3c(c2)C(=O)N(C(C)(C)C)C3=O)c1 | -22.7
48 | Cc1noc(C)c1S(=O)(=O)Nc1cccc2c1O[C@H](CN(C)C(=O)Nc1ccc(F)cc1)[C@H](C)CN([C@H](C)CO)C2=O | -11.7
49 | COc1ccc2c3c([nH]c2c1)[C@H](CO)N(C(C)=O)CC31CCN(C(=O)CN2CCOCC2)CC1 | 7.8
50 | O=C(CC1CS(=O)(=O)CC1CC(=O)Nc1ccc2c(c1)OCCO2)Nc1ccc2c(c1)OCCO2 (stereo unspecified) | -8.07
51 | C[C@H](CO)N1C[C@H](C)[C@H](CN(C)C(=O)Nc2ccc(F)cc2)OCCCC[C@H](C)Oc2ccc(NC(=O)NC3CCCCC3)cc2C1=O | -11.9
52 | CCc1nnc(NC(=O)CSc2nnc3ncccn23)s1 | 2.04
53 | CCOC(=O)C1=CCN(S(=O)(=O)c2ccccc2C)C1c1cccc(C)c1 (stereo unspecified) | -6.63
54 | COc1ccc(S(=O)(=O)N2CCN(C(=O)c3ccc(C)o3)CC2)cc1 | 21.1
55 | O=S1(=O)CCOC[C@H](CC2CCCCC2)N1Cc1ccccc1F | 0.857
56 | C[C@H](CO)N1C[C@H](C)[C@@H](CN(C)S(=O)(=O)c2cccs2)Oc2c(cccc2N(C)C)C1=O | -19.9
57 | CC(C)NC(=O)Nc1ccc2c(c1)C(=O)N([C@H](C)CO)C[C@@H](C)[C@H](CN(C)S(C)(=O)=O)OCCCC[C@H](C)O2 | 2.3
58 | CC(=O)c1ccc(S(=O)(=O)N2CCC(NC(=O)Nc3cccc(F)c3)CC2)cc1 | 42.2
59 | CO[C@@H]1CN(C)C(=O)c2ccc(NC(=O)C3CC3)cc2OC[C@@H](C)NC[C@@H]1C | -15
60 | O=C(NCCOc1ccccc1)[C@@H]1CCCN1C(=O)c1cccs1 | 5.42
61 | COc1ccc(-c2nc(N)n(C(=O)c3cccs3)n2)cc1 | 18.9
62 | COc1ccccc1C=NNC(=O)c1ccncc1 | 44.6
63 | C[C@H](CO)N1C[C@H](C)[C@H](CN(C)Cc2ccccc2)Oc2c(NS(=O)(=O)c3cn(C)cn3)cccc2C1=O | -0.788
64 | CCc1nnc2cccc(Cl)n12 | 38.6
65 | C[C@@H]1CN([C@H](C)CO)C(=O)c2cc(C#CCN(C)C)cnc2O[C@@H]1CN(C)C(=O)CN1CCOCC1 | 1.26
66 | Cc1ccc(NC(=O)c2ncn(CC(=O)NCc3ccc4[nH]ccc4c3)n2)cc1C | 31.5
67 | O=C(Cc1ccccc1Cl)Nc1cccnc1 | 26.7
68 | C=CCn1c(SCC(=O)Nc2ncc(Cc3ccc(C)c(Cl)c3)s2)nnc1-c1ccncc1 | 112
69 | C[C@@H]1CN([C@@H](C)CO)C(=O)c2cccc(NC(=O)Nc3ccc(C(F)(F)F)cc3)c2O[C@H]1CN(C)C(=O)Nc1cccc2ccccc12 | -10.3
70 | CCN(C(=O)COC(=O)C12CC3CC(CC(O)(C3)C1)C2)c1c(N)n(Cc2ccccc2)c(=O)[nH]c1=O | 16.7
71 | CC(C)c1ccc(NC(=O)N2CCN(S(=O)(=O)c3ccccc3)CC2)cc1 | 11.7

— PubChem BioAssay
